# Assay results: the supplement of paper PMC10037445
# The full ranking holds about 2,900 compounds; the median of “NF-kB SEAP reporter activity, fold change vs agonist alone” is about 0.99, and the highest 2% start at about 2.6. This excerpt belongs to a sample that is enriched for the highest values.
# Key:
# [1] = test system: RAW-Dual; experiment: NF-kB SEAP reporter activity, fold change vs agonist alone; higher = enhanced NF-kB activity
# Outline: (§1)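 Supernatant from RAW-Dual macrophages was read after 20 hours for IRF by QuantiLuc luminescence and for NF-κB by QuantiBlue absorbance at 620 nm. The cells (50,000 cells/well in DMEM, 384-well plates, 37 °C, 5% CO2) had received 50 nL of library stock by pin tool and, 1 h later, a PRR agonist. Reporter activity is expressed relative to agonist-alone wells as fold change, and wells were flagged cytotoxic if IncuCyte confluency was under 70% of agonist controls in both mask sets.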
# [2] = test system: RAW-Dual; experiment: NF-kB SEAP reporter activity, fold change vs agonist alone; cytotoxicity flag (confluency mask): not cytotoxic; higher = enhanced NF-kB activity
# Outline: as §1
# [3] = test system: RAW-Dual; experiment: NF-kB SEAP reporter activity, fold change vs agonist alone; cytotoxicity flag (confluency mask): cytotoxic (confluency <70% of control); higher = enhanced NF-kB activity
# Outline: as §1
# [4] = library stock concentration (final ~1000-fold dilution): 10 mM, cytotoxicity flag (confluency mask): not cytotoxic, agonist: Imiquimod (TLR7) […]
# [5] = library stock concentration (final ~1000-fold dilution): 10 mM, cytotoxicity flag (confluency mask): not cytotoxic, agonist: MPLA (TLR4) […]
# [6] = agonist: ODN 1826 (TLR9) 0.5 ug/mL
# [7] = agonist: Pam2CSK4 (TLR2/6) 0.1 ug/mL
# [8] = agonist: Pam3CSK4 (TLR2/1) 0.1 ug/mL
# [9] = library stock concentration (final ~1000-fold dilution): 10 mM water, cytotoxicity flag (confluency mask): not cytotoxic, agonist: Imiquimod (TLR7) […]
# [10] = library stock concentration (final ~1000-fold dilution): 10 mM water, cytotoxicity flag (confluency mask): not cytotoxic, agonist: MPLA (TLR4) […]
structure (smiles),measurement,setting,value
Cc1cc(Nc2nc(NC(C)c3ccc(F)cc3)c(C#N)cc2F)n[nH]1 (configuration not stated),NF-kB SEAP reporter activity,[1]; [4],1
same,NF-kB SEAP reporter activity,[1]; [5],0.984
Cc1cc(Nc2nc(NC(C)c3ccc(F)cc3)c(C#N)cc2F)n[nH]1 (configuration not stated) (library stock concentration (final ~1000-fold dilution): 10 mM),NF-kB SEAP reporter activity,[2]; agonist: LPS (TLR4) 0.1 ug/mL,1.87
same,NF-kB SEAP reporter activity,[2]; [6],0.965
same,NF-kB SEAP reporter activity,[2]; [7],1.44
same,NF-kB SEAP reporter activity,[2]; [8],0.993
Cc1cc(Nc2cc(Cl)nc(Oc3ccc([N+](=O)[O-])cc3)n2)n[nH]1,NF-kB SEAP reporter activity,[1]; [4],1.24
same,NF-kB SEAP reporter activity,[1]; [5],2.16
Cc1cc(Nc2cc(Cl)nc(Oc3ccc([N+](=O)[O-])cc3)n2)n[nH]1 (library stock concentration (final ~1000-fold dilution): 10 mM),NF-kB SEAP reporter activity,[2]; agonist: LPS (TLR4) 0.1 ug/mL,3.28
same,NF-kB SEAP reporter activity,[2]; [6],2.32
same,NF-kB SEAP reporter activity,[2]; [7],1.82
same,NF-kB SEAP reporter activity,[2]; [8],2.92
O=C(O)[C@H](O)Cc1ccc(O)c(O)c1,NF-kB SEAP reporter activity,[1]; [9],0.919
same,NF-kB SEAP reporter activity,[1]; [10],1.04
O=C(O)[C@H](O)Cc1ccc(O)c(O)c1 (library stock concentration (final ~1000-fold dilution): 10 mM water),NF-kB SEAP reporter activity,[2]; agonist: LPS (TLR4) 0.1 ug/mL,1.19
same,NF-kB SEAP reporter activity,[2]; [6],1.22
same,NF-kB SEAP reporter activity,[2]; [7],1.1
same,NF-kB SEAP reporter activity,[2]; [8],1
COc1nc2ccc(Br)cc2cc1C(c1ccccc1)C(O)(CCN(C)C)c1cccc2ccccc12 (configuration not stated),NF-kB SEAP reporter activity,[1]; [4],0.771
same,NF-kB SEAP reporter activity,[1]; [5],0.783
COc1nc2ccc(Br)cc2cc1C(c1ccccc1)C(O)(CCN(C)C)c1cccc2ccccc12 (configuration not stated) (library stock concentration (final ~1000-fold dilution): 10 mM),NF-kB SEAP reporter activity,[2]; agonist: LPS (TLR4) 0.1 ug/mL,0.761
same,NF-kB SEAP reporter activity,[2]; [6],0.86
same,NF-kB SEAP reporter activity,[2]; [7],0.78
same,NF-kB SEAP reporter activity,[2]; [8],0.531
NCC1OC(OC2C(CO)OC(OC3C(O)C(N)CC(N)C3OC3OC(CO)C(O)C(O)C3N)C2O)C(N)C(O)C1O.O=S(=O)(O)O (configuration not stated),NF-kB SEAP reporter activity,[1]; [9],0.946
same,NF-kB SEAP reporter activity,[1]; [10],1.03
NCC1OC(OC2C(CO)OC(OC3C(O)C(N)CC(N)C3OC3OC(CO)C(O)C(O)C3N)C2O)C(N)C(O)C1O.O=S(=O)(O)O (configuration not stated) (library stock concentration (final ~1000-fold dilution): 10 mM water),NF-kB SEAP reporter activity,[2]; agonist: LPS (TLR4) 0.1 ug/mL,1.05
same,NF-kB SEAP reporter activity,[2]; [6],1.24
same,NF-kB SEAP reporter activity,[2]; [7],1.27
same,NF-kB SEAP reporter activity,[2]; [8],1.03
CC(C)(C)NCC(O)COc1ccccc1C1CCCC1.CC(C)(C)NCC(O)COc1ccccc1C1CCCC1.O=S(=O)(O)O (configuration not stated) (library stock concentration (final ~1000-fold dilution): 10 mM),NF-kB SEAP reporter activity,[2]; agonist: LPS (TLR4) 0.1 ug/mL,0.844
same,NF-kB SEAP reporter activity,[2]; [6],1.08
same,NF-kB SEAP reporter activity,[2]; [7],0.857
same,NF-kB SEAP reporter activity,[2]; [8],0.842
CC(C)(C)NCC(O)COc1ccccc1C1CCCC1.CC(C)(C)NCC(O)COc1ccccc1C1CCCC1.O=S(=O)(O)O (configuration not stated),NF-kB SEAP reporter activity,[1]; [4],1.29
same,NF-kB SEAP reporter activity,[1]; [5],1.32
CN1CCc2c(c3ccccc3n2Cc2ccccc2)C1.CN1CCc2c(c3ccccc3n2Cc2ccccc2)C1.O=S(=O)(O)c1cccc2c(S(=O)(=O)O)cccc12 (library stock concentration (final ~1000-fold dilution): 2 mM),NF-kB SEAP reporter activity,[2]; agonist: LPS (TLR4) 0.1 ug/mL,1.29
same,NF-kB SEAP reporter activity,[2]; [6],0.722
same,NF-kB SEAP reporter activity,[2]; [7],0.952
same,NF-kB SEAP reporter activity,[2]; [8],0.958
CN1CCc2c(c3ccccc3n2Cc2ccc(C(=O)NO)cc2)C1.Cl,NF-kB SEAP reporter activity,[1]; [4],2.44
same,NF-kB SEAP reporter activity,[1]; [5],2.55
CN1CCc2c(c3ccccc3n2Cc2ccc(C(=O)NO)cc2)C1.Cl (library stock concentration (final ~1000-fold dilution): 10 mM),NF-kB SEAP reporter activity,[2]; agonist: LPS (TLR4) 0.1 ug/mL,5.1
same,NF-kB SEAP reporter activity,[2]; [6],1.71
same,NF-kB SEAP reporter activity,[2]; [7],1.08
same,NF-kB SEAP reporter activity,[2]; [8],1.59
CN1CCc2c(c3ccccc3n2Cc2ccc(C(=O)NO)cc2)C1,NF-kB SEAP reporter activity,[1]; [4],1
same,NF-kB SEAP reporter activity,[1]; [5],1.11
CN1CCc2c(c3ccccc3n2Cc2ccc(C(=O)NO)cc2)C1 (library stock concentration (final ~1000-fold dilution): 10 mM),NF-kB SEAP reporter activity,[2]; agonist: LPS (TLR4) 0.1 ug/mL,1.15
same,NF-kB SEAP reporter activity,[2]; [6],1.21
same,NF-kB SEAP reporter activity,[2]; [7],0.779
same,NF-kB SEAP reporter activity,[2]; [8],1.15
CN1CCc2c(c3ccccc3n2Cc2ccccc2)C1.CN1CCc2c(c3ccccc3n2Cc2ccccc2)C1.O=S(=O)(O)c1cccc2c(S(=O)(=O)O)cccc12,NF-kB SEAP reporter activity,"[1]; library stock concentration (final ~1000-fold dilution): 2 mM, cytotoxicity flag (confluency mask): not cytotoxic, agonist: MPLA (TLR4) […]",1.15
CC(C)N(CCC(=O)c1ccc2ccccc2c1)Cc1ccccc1.Cl,NF-kB SEAP reporter activity,"[1]; library stock concentration (final ~1000-fold dilution): 10 mM, cytotoxicity flag (confluency mask): cytotoxic (confluency <70% of control), agonist: Imiquimod (TLR7) […]",1.07
same,NF-kB SEAP reporter activity,"[1]; library stock concentration (final ~1000-fold dilution): 10 mM, cytotoxicity flag (confluency mask): cytotoxic (confluency <70% of control), agonist: MPLA (TLR4) […]",0.507
CC(C)N(CCC(=O)c1ccc2ccccc2c1)Cc1ccccc1.Cl (library stock concentration (final ~1000-fold dilution): 10 mM),NF-kB SEAP reporter activity,[3]; agonist: LPS (TLR4) 0.1 ug/mL,0.45
same,NF-kB SEAP reporter activity,[3]; [6],0.518
same,NF-kB SEAP reporter activity,[3]; [7],0.615
same,NF-kB SEAP reporter activity,[3]; [8],0.442
O=C(NCCO)c1cccc(-c2cc(Nc3ccc(OC(F)(F)F)cc3)ncn2)c1 (library stock concentration (final ~1000-fold dilution): 10 mM),NF-kB SEAP reporter activity,[2]; agonist: LPS (TLR4) 0.1 ug/mL,1.15
same,NF-kB SEAP reporter activity,[2]; [6],0.796
same,NF-kB SEAP reporter activity,[2]; [7],0.96
same,NF-kB SEAP reporter activity,[2]; [8],1.03
O=C(Nc1ccc(OC(F)(F)F)cc1)c1sccc1NCc1ccnc2ccccc12,NF-kB SEAP reporter activity,[1]; [4],1.77
same,NF-kB SEAP reporter activity,[1]; [5],2.25
Cc1cc(Nc2ccc(NC(=O)c3ccc(Nc4ccnc5ccccc45)cc3)cc2)nc(N)n1 (library stock concentration (final ~1000-fold dilution): 10 mM),NF-kB SEAP reporter activity,[2]; agonist: LPS (TLR4) 0.1 ug/mL,2.34
same,NF-kB SEAP reporter activity,[2]; [6],0.228
same,NF-kB SEAP reporter activity,[2]; [7],0.856
same,NF-kB SEAP reporter activity,[2]; [8],1.34
Cc1cc(Nc2ccc(NC(=O)c3ccc(Nc4ccnc5ccccc45)cc3)cc2)nc(N)n1,NF-kB SEAP reporter activity,[1]; [4],1.31
same,NF-kB SEAP reporter activity,[1]; [5],2.36
O=C(NCCO)c1cccc(-c2cc(Nc3ccc(OC(F)(F)F)cc3)ncn2)c1,NF-kB SEAP reporter activity,[1]; [4],1.09
same,NF-kB SEAP reporter activity,[1]; [5],1.23
O=C(Nc1ccc(OC(F)(F)F)cc1)c1sccc1NCc1ccnc2ccccc12 (library stock concentration (final ~1000-fold dilution): 10 mM),NF-kB SEAP reporter activity,[2]; agonist: LPS (TLR4) 0.1 ug/mL,2.86
same,NF-kB SEAP reporter activity,[2]; [6],1.18
same,NF-kB SEAP reporter activity,[2]; [7],0.672
same,NF-kB SEAP reporter activity,[2]; [8],1.07
